Compound activity (PubChem BioAssay)
Sampled rows, rich in hits. Any-hit rate of the full collection: about 4.7%.
RecA intein inh: Mtb RecA intein splicing inhibitors, primary screen, biochemical, fluorescence, HTS; Protein RecA (Mycobacterium tuberculosis (strain ATCC 25618 / H37Rv)), P9WHJ3; cell-free RecA intein splicing; inhibition, % (concentration not given with the values); hit rate 0.75% among 290,000; AID 2221, 2009; in the data active = inhibition above about 30%;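 note: 0% = vehicle wells and 100% = reference inhibitor control wells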
VHR inh abs: VHR1 phosphatase inhibitors, primary screen, biochemical, absorbance, uHTS; inhibition, % at 13.3 µM; hit rate 0.52% among 290,000; Dual specificity protein phosphatase 3 (Homo sapiens), P51452; recombinant VHR phosphatase, pNPP absorbance; in the data active = inhibition above about 50%
Target sequence (P51452 whole entry, looked up): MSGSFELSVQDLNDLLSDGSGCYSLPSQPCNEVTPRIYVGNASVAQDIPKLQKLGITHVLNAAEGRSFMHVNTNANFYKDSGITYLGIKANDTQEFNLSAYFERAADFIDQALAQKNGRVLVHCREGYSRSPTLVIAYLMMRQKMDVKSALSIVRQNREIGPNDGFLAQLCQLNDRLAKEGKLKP
3CLpro inhibitor: SARS-CoV 3CLpro protease inhibitors, primary screen, biochemical, quenched FRET | AID 1706, 2009 | recombinant SARS-CoV 3CLpro, quenched FRET peptide cleavage | hit rate 0.14% among 290,000 | inhibition, % at 6 µM | Replicase polyprotein 1ab (Severe acute respiratory syndrome coronavirus), P0C6X7; in the data active = inhibition above about 12%
GDH-TPI counter-1: GDH-TPI coupling enzyme inhibitors, primary screen, artefact control for M. tuberculosis FBA inhibitor project, biochemical, absorbance, full deck; GDH-TPI coupled enzyme counterscreen, NADH absorbance; hit rate 1.2% among 360,000; AID 588335, 2011; inhibition, % at 4.8 µM;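 note: 0% = DMSO wells and 100% = wells lacking the enzyme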
Mtb FBA inh: Mtb FBA enzyme inhibitors, primary screen, biochemical, fluorescence, strain H37Rv. Fructose-bisphosphate aldolase (Mycobacterium tuberculosis (strain ATCC 25618 / H37Rv)), …. AID 588726, 2011. inhibition, % at 1 µM. purified M. tuberculosis FBA, fluorescence read-out. hit rate 2.3% among 360,000; in the data active = inhibition above about 27%;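 note: 0% = vehicle and 100% = reference inhibitor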
Target sequence (P9WQA3 whole entry, looked up): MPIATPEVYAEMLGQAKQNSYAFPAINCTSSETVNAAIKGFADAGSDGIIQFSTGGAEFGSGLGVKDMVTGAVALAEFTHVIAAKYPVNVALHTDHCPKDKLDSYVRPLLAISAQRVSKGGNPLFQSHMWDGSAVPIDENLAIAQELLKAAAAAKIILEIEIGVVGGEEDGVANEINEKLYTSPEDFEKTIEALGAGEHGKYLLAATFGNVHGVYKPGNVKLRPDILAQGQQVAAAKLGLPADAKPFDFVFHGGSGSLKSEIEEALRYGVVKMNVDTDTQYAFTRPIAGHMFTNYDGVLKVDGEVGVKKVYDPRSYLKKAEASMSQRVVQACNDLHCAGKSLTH
CCHF vOTU inh: CCHFV vOTU protease inhibitors, primary screen, biochemical, Pep-AMC substrate, fluorescence; Crimean-Congo hemorrhagic fever virus L polyprotein viral ovarian tumor (vOTU) protease …; inhibition, % at 11.5 µM; hit rate 0.55% among 370,000; AID 651958, 2012; note: 0% = vehicle wells with enzyme and 100% = no enzyme wells
Mtb FBA inh conf: M. tuberculosis aldolase blockers, biochemical, fluorescence, strain H37Rv, confirmation; shares compounds with Mtb FBA inh; purified M. tuberculosis FBA, fluorescence read-out; inhibition, % at 1 µM; hit rate 78% among 5,600; AID 651616, 2012; in the data active = inhibition above about 27%;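 note: 0% = vehicle wells and 100% = reference inhibitor wells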
GDH-TPI counter-2: GDH-TPI coupling enzyme inhibitors, artefact control for M. tuberculosis FBA inhibitor project, biochemical, fluorescence, high throughput; shares compounds with Mtb FBA inh; hit rate 81% among 5,600; GDH-TPI coupled enzyme counterscreen; inhibition, % at 1 µM; in the data active = inhibition above about 10%
* = called active by the depositor; . = not tested or not shown; + = active, no number. Cut-off read from the data, not from the text of the source, unless noted: active = inhibition above about 30%; inactive = the rest.

SMILES	RecA intein inh	VHR inh abs	3CLpro inhibitor	GDH-TPI counter-1	Mtb FBA inh	CCHF vOTU inh	Mtb FBA inh conf	GDH-TPI counter-2
CN1CCN(NC(=O)c2cc(-c3ccc(Cl)s3)nc3ccccc23)CC1	.	-7.2	-1.8	12.6	73.0*	-65.7	65.2*	41.6*
CCCCNS(=O)(=O)CC1NCCc2ccccc21 (stereo unspecified)	.	.	.	.	.	-4.9	.	.
CCc1cc(=O)oc2cc(OCC=C(C)C)ccc12	1.5	-1.2	0.4	4.4	35.9*	-14.2	35.0*	30.5*
Cc1ccc(SCC(=O)N2c3ccccc3Sc3ccccc32)cc1	6.6	23.5	-2.9	-4.7	2.5	-6.4	.	.
COc1ccc(-c2cc3c(=O)n(CC(=O)NCCN4CCCC4)nc(C)n3n2)cc1	-1.6	9.7	-6.5	-7.9	32.3*	11.1	62.9*	53.7*
CCOC(=O)Cc1c(C)nc2c(-c3ccccc3)c(-c3ccccc3)[nH]n2c1=O	1.5	0.0	3.1	15.7	71.5*	.	57.8*	41.0*
CCOC(=O)c1c(C)oc2c1cc(O)c1ccccc12	5.7	23.7	2.2	8.5	-1.4	11.7	.	.
CC(C#N)(NC(=O)COC(=O)c1ccccc1NCCO)C1CC1 (stereo unspecified)	-11.7	.	.	11.3	99.4*	-104.5	51.7*	39.1*
C/C=C(/C)C(=O)OC1c2c(ccc3ccc(=O)oc23)OC(C)(C)C1OC(C)=O (stereo unspecified)	3.2	35.8	2.0	14.3	15.3	16.4	.	.
S=C(Nc1ccc(-c2nc3ccccc3[nH]2)cc1)Nc1cccnc1	9.9	-14.5	4.4	11.5	89.2*	-17.7	64.2*	59.5*
Cc1ccc(-c2nc3c(c(=O)[nH]c(=O)n3Cc3ccccc3)n2Cc2ccccc2)o1	0.9	-2.7	2.9	10.4	38.3*	-7.6	152.6*	133.0*
Oc1ccc(-c2nccs2)cc1	.	.	.	18.4	47.4*	-22.2	108.3*	86.2*
CCC(=O)N(c1nnc(SC(C)C(=O)Nc2ccc(N3CCOCC3)cc2)s1)C1CC1 (stereo unspecified)	.	.	.	-1.3	-1.2	-10.8	.	.
COc1ccc(CCNC(=O)C(C)OC(=O)c2nsc(Cl)c2Cl)cc1OC (stereo unspecified)	1.3	35.9	1.1	-1.6	0.5	13.4	.	.
CCC(O)CNc1nc(SC)nc2sc3c(c12)CCN(C)C3 (stereo unspecified)	-14.7	16.3	1.3	16.7	84.0*	-106.8	0.0	-5.5
CCCCc1cc(=O)oc2cc(C)cc(OCC(=O)NCc3ccncc3)c12	-2.6	5.3	-1.6	6.6	81.1*	-22.5	139.1*	108.1*
COCC(=O)N[C@H]1C[C@@H]2O[C@H](CO)CC[C@@H]2O[C@@H]1CCc1ccc(-c2ccccc2)cc1	.	.	.	.	.	0.1	.	.
CCCCCCSc1ccc(-c2nc3ccc(C)cn3c2NCc2ccccc2)cc1	0.3	.	.	2.2	17.3	-5.0	.	.
CCCCCC(=O)Nc1ccc2oc(-c3cccnc3)nc2c1	1.4	-7.7	3.2	4.4	84.0*	-9.5	47.3*	43.8*
COC(=O)C1=C(C)OC(N)=C(C#N)C1c1ccc(OC)c(CSc2ccccn2)c1 (stereo unspecified)	-1.2	16.3	5.5	7.5	4.1	-8.7	.	.
CCC(C)NC(=O)c1cc2c(=O)[nH]c3ccc(C)cc3c2s1 (stereo unspecified)	-7.3	3.0	0.6	24.0	69.6*	-18.4	89.4*	64.8*
CCN(CC)CCN(Cc1cc2cc3c(cc2[nH]c1=O)OCO3)C(=S)NCCCOC	-2.7	29.8	3.4	26.9	39.2*	-42.3	96.8*	80.5*
Cc1ccn2cc(-c3cccc(NS(C)(=O)=O)c3)nc2c1	-2.1	12.2	8.6	3.5	37.2*	-13.9	60.5*	31.1*
CCOC(=O)NN1C(=O)c2ccccc2NC1c1ccccn1 (stereo unspecified)	-0.5	-1.0	5.3	4.1	29.8*	-40.0	105.0*	76.7*
C=CCn1c(=O)n(CCOC)c(=O)c2sc3ccccc3c21	5.5	10.8	-5.5	10.6	37.5*	-17.5	154.8*	164.3*
SMILES	RecA intein inh	VHR inh abs	3CLpro inhibitor	GDH-TPI counter-1	Mtb FBA inh	CCHF vOTU inh	Mtb FBA inh conf	GDH-TPI counter-2
CC(=O)c1c(C)[nH]c(C(=O)COc2ccc3ccc(=O)oc3c2)c1C	0.4	.	.	18.9	50.2*	-46.2	91.8*	51.5*
COC(=O)c1ccccc1-c1c2ccc(=N)cc-2oc2cc(N)ccc12	.	.	.	4.5	-6.0	3.0	.	.
O=C(/C=C/c1cn(-c2ccccc2)nc1-c1cccs1)NCCN1CCOCC1	3.9	2.6	-0.5	26.2	45.5*	-16.5	142.7*	86.9*
CSCC[C@H](NC(=O)Cc1c(C)c2c(cc(C)c3c(C)coc32)oc1=O)C(=O)O	-2.3	6.9	-4.0	4.3	52.8*	-45.2	+	186.8*
O=C(/C=C/Nc1ccc(Cc2ccc(N/C=C/C(=O)C(F)(F)F)cc2)cc1)C(F)(F)F	-4.0	10.2	5.2	15.5	-1.0	11.6	.	.
CC(NC(=O)COC(=O)C1CCN(c2ccc(C(F)(F)F)cn2)CC1)c1ccccc1 (stereo unspecified)	.	.	.	15.0	4.5	18.0	.	.
CCCCN(C)C(=O)c1cc2c(s1)-c1ccccc1S(=O)(=O)C2	-1.7	31.0	5.0	12.1	5.9	3.7	.	.
O=C(COC(=O)c1ccccc1NCCO)NCCc1ccccc1	-4.7	.	.	3.2	77.0*	-93.0	47.4*	38.2*
C/C(CC(=O)Nc1ccccn1)=N\NC(=O)c1ccc2ccccc2c1	-0.5	4.7	6.3	6.4	2.0	6.5	.	.
CCOC(=O)NN1C(=O)c2ccccc2NC12CCCC2	-8.7	-5.3	0.8	4.8	58.6*	-94.3	162.9*	139.4*
CC(=O)Nc1cnc(/C=C\CCCO)cn1	.	.	.	14.2	31.6*	-20.0	0.6	-4.0
Cc1[nH]nc2c1C(Cc1ccccc1)C(C#N)=C(N)O2 (stereo unspecified)	26.8	21.3	5.3	2.7	-2.7	2.7	.	.
Nc1nc2nccc(-c3ccccn3)n2n1	4.5	16.6	-3.1	6.4	38.5*	-17.6	+	+
N#Cc1c2ccccc2nc2ccccc12	-1.8	31.3	-0.9	-2.2	27.6*	-11.0	181.9*	116.7*
